# Measurements as given in ChEMBL document CHEMBL1961873, “Compounds: GSK PKIS; Assays: Nanosyn kinase panel” (2012).
# Key:
# [1] = target: T1, Muscle, skeletal receptor tyrosine-protein kinase (Homo sapiens) (UniProt O15146); details: at 1 µM;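 also: reported value is the mean percent inhibition of MuSK kinase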
# T1 sequence (whole entry): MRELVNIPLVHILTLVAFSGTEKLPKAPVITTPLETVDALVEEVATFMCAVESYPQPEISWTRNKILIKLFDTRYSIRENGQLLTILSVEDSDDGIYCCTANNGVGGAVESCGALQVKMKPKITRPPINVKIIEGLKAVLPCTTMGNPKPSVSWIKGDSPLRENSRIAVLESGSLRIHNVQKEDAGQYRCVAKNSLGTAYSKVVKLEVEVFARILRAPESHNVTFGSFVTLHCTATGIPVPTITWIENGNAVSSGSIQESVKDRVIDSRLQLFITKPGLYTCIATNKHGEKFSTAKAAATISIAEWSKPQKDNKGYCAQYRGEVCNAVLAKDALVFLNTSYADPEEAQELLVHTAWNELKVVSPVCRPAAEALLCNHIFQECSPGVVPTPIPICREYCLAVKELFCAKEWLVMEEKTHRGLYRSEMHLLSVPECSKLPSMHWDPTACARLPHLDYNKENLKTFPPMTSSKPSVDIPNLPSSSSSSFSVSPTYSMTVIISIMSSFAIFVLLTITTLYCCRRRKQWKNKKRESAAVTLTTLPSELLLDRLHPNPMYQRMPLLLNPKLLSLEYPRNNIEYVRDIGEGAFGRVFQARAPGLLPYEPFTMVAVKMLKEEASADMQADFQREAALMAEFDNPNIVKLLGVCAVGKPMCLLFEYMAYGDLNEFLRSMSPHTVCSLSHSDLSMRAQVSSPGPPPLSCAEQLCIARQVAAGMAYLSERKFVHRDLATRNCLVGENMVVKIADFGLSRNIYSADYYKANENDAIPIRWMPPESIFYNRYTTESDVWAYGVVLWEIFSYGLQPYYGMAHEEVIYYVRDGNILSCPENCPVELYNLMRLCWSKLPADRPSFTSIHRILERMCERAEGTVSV
# [2] = target: Platelet-derived growth factor receptor alpha (Homo sapiens) (UniProt P16234); details: at 0.1 µM
# [3] = target: Platelet-derived growth factor receptor alpha (Homo sapiens) (UniProt P16234); details: at 1 µM
# [4] = test system: Platelet-derived growth factor receptor alpha (Homo sapiens), P16234 [D842V]; details: at 0.1 µM
# [5] = test system: Platelet-derived growth factor receptor alpha (Homo sapiens), P16234 [D842V]; details: at 1 µM
# [6] = test system: Platelet-derived growth factor receptor alpha (Homo sapiens), P16234 [T674I]; details: at 0.1 µM
# [7] = test system: Platelet-derived growth factor receptor alpha (Homo sapiens), P16234 [T674I]; details: at 1 µM
# [8] = test system: Platelet-derived growth factor receptor alpha (Homo sapiens), P16234 [V561D]; details: at 0.1 µM
# [9] = test system: Platelet-derived growth factor receptor alpha (Homo sapiens), P16234 [V561D]; details: at 1 µM
# [10] = target: Platelet-derived growth factor receptor beta (Homo sapiens) (UniProt P09619); details: at 0.1 µM
# [11] = target: Platelet-derived growth factor receptor beta (Homo sapiens) (UniProt P09619); details: at 1 µM
# [12] = target: Tyrosine-protein kinase FRK (Homo sapiens) (UniProt P42685); details: at 0.1 µM
# [13] = target: Tyrosine-protein kinase FRK (Homo sapiens) (UniProt P42685); details: at 1 µM
# [14] = target: Protein-tyrosine kinase 2-beta (Homo sapiens) (UniProt Q14289); details: at 0.1 µM
# [15] = target: Protein-tyrosine kinase 2-beta (Homo sapiens) (UniProt Q14289); details: at 1 µM
# [16] = target: Proto-oncogene tyrosine-protein kinase receptor Ret (Homo sapiens) (UniProt P07949); details: at 0.1 µM
# [17] = target: Proto-oncogene tyrosine-protein kinase receptor Ret (Homo sapiens) (UniProt P07949); details: at 1 µM
# [18] = test system: Proto-oncogene tyrosine-protein kinase receptor Ret (Homo sapiens), P07949 [V804L]; details: at 0.1 µM
# [19] = test system: Proto-oncogene tyrosine-protein kinase receptor Ret (Homo sapiens), P07949 [V804L]; details: at 1 µM
# [20] = test system: Proto-oncogene tyrosine-protein kinase receptor Ret (Homo sapiens), P07949 [Y791F]; details: at 0.1 µM
# Sequence of Platelet-derived growth factor receptor alpha (Homo sapiens), P16234 [V561D] (P16234 whole entry V561D): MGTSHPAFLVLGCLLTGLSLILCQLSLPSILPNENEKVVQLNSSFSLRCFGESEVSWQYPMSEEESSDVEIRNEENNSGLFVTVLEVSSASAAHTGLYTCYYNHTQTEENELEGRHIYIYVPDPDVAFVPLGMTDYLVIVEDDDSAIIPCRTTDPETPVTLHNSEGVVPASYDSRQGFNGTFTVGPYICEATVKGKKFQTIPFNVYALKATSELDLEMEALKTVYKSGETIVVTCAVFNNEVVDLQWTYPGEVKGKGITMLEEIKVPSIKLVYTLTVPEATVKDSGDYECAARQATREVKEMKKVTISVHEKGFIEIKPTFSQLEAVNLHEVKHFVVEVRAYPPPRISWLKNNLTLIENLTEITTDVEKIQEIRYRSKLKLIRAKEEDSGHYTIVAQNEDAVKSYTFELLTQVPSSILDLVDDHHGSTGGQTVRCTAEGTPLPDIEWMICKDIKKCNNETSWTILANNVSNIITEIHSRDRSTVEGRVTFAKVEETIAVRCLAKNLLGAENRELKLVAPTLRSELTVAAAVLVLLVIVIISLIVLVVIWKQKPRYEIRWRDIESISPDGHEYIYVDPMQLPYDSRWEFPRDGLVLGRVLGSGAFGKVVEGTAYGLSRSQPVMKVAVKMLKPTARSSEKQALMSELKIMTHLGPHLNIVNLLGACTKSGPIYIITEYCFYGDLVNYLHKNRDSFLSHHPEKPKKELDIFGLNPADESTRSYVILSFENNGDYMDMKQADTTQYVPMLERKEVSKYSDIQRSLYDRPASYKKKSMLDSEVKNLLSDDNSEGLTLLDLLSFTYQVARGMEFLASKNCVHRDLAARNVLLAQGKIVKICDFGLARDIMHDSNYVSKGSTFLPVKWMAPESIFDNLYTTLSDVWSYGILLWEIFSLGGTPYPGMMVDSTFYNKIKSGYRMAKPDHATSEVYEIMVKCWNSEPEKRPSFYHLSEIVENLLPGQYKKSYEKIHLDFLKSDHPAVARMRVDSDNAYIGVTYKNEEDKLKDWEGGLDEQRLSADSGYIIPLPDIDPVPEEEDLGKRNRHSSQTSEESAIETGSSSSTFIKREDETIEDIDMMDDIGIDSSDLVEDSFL
# Sequence of Tyrosine-protein kinase FRK (Homo sapiens) (P42685 whole entry): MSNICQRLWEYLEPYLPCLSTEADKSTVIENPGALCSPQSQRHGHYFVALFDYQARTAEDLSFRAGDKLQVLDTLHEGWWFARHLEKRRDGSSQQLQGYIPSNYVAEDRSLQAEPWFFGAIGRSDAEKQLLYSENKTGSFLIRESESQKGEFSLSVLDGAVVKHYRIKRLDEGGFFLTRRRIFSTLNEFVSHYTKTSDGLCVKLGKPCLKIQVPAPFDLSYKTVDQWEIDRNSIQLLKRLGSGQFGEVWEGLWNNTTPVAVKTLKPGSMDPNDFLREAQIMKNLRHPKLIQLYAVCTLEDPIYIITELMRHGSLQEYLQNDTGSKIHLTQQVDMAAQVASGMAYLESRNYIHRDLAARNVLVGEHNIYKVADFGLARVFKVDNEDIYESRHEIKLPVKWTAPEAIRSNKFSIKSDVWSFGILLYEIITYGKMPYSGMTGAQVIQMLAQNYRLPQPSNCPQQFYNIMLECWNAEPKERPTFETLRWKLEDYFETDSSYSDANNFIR
# Sequence of Platelet-derived growth factor receptor alpha (Homo sapiens), P16234 [D842V] (P16234 whole entry D842V): as the sequence (P16234 whole entry V561D) above, with D561V, D842V counted along it
# Sequence of Platelet-derived growth factor receptor alpha (Homo sapiens) (P16234 whole entry): as the sequence (P16234 whole entry V561D) above, with D561V counted along it
# Sequence of Proto-oncogene tyrosine-protein kinase receptor Ret (Homo sapiens) (P07949 whole entry): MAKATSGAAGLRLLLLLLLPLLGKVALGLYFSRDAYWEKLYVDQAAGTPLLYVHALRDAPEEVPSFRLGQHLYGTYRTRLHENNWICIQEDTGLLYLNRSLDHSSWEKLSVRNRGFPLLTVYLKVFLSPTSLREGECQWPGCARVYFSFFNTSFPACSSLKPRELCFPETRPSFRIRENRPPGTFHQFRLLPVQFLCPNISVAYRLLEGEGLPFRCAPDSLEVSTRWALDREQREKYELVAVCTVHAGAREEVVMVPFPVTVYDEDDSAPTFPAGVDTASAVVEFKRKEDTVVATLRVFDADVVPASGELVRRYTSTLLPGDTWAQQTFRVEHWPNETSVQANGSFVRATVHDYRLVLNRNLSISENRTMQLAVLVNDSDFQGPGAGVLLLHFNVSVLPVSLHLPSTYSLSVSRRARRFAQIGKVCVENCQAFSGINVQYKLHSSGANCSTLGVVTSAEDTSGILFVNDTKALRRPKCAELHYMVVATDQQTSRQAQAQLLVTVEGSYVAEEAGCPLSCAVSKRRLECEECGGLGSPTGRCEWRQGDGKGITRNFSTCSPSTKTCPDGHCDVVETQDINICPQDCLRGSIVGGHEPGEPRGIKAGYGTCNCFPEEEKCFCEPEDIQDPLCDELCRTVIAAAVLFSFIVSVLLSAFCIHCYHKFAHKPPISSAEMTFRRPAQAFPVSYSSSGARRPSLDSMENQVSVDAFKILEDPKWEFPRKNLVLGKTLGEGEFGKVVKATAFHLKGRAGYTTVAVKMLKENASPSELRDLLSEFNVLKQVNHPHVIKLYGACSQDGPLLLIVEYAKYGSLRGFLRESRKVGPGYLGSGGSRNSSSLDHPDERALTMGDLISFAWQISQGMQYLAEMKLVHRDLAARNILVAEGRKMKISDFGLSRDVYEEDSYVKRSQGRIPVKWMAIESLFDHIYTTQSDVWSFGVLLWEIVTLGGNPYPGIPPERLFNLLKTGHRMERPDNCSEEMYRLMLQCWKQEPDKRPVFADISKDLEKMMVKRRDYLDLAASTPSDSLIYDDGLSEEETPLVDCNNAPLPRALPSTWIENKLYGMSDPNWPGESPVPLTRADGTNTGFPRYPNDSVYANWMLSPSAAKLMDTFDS
SMILES,inhibition [1],inhibition [2],inhibition [3],inhibition [4],inhibition [5],inhibition [6],inhibition [7],inhibition [8],inhibition [9],inhibition [10],inhibition [11],inhibition [12],inhibition [13],inhibition [14],inhibition [15],inhibition [16],inhibition [17],inhibition [18],inhibition [19],inhibition [20]
CS(=O)(=O)CCNCc1ccc(-c2ccc3ncnc(Nc4ccc(OCc5ccccc5)c(C(F)(F)F)c4)c3c2)o1,-0.25%,6.22%,7.17%,2.98%,2.15%,3.58%,5.04%,3.38%,1.15%,1.55%,2%,3.35%,2.29%,8.29%,7.02%,5.03%,2.3%,3.65%,4.42%,6.07%
COc1cc(N2CCN(C(C)C)CC2)ccc1Nc1nc(Nc2ccc(F)cc2C(N)=O)c2cc[nH]c2n1,13.2%,3.76%,31.1%,1.57%,21.6%,1.91%,5.04%,1.82%,21.8%,5.8%,26.9%,2.93%,12.7%,95.5%,97.8%,-3.34%,9.44%,8.15%,43.8%,4.48%
CCn1c(-c2nonc2N)nc2cnc(Oc3cccc(NC(=O)c4ccc(N(C)C)cc4)c3)cc21,2.13%,4.44%,6.4%,1.28%,1.65%,2.82%,4.91%,1.85%,6.18%,3.88%,6.43%,1.12%,0.64%,1.13%,3.58%,3.06%,4.26%,3.42%,6.51%,3.78%
CCCN1CCC(c2ccc(Nc3nc(Nc4cc(F)ccc4C(N)=O)c4cc[nH]c4n3)c(OC)c2)CC1,15%,8.78%,46.5%,6.28%,43.8%,4.13%,9.42%,8.22%,36.4%,10.4%,54.5%,4.23%,19.3%,94.9%,96.8%,9.07%,28.1%,9.84%,51.4%,10%
CCn1cc(-c2ccnc3[nH]ccc23)c(-c2cccc(NC(=O)Nc3ccc(OCc4ccccc4)cc3)c2)n1,-5.2%,1.29%,7.03%,1.41%,2.72%,0.5%,1.13%,-0.44%,1.14%,2.04%,3.09%,1.32%,1.39%,3.44%,3.88%,0.08%,0.88%,0.99%,0.01%,2.29%
COc1ccc(CNC(=O)c2ccc(-c3cc(-c4nnc(C)o4)ccc3C)cc2)cc1,-7.05%,12.6%,16.5%,3.66%,3.96%,5.1%,6.47%,7.3%,4.07%,8.68%,13%,0.66%,1.5%,-0.09%,5.83%,7.22%,7.69%,14%,15.8%,6.44%
Fc1ccc(-c2nn3ccccc3c2-c2ccncc2)cc1,3.5%,1.93%,5.44%,1.99%,5.38%,3.28%,1.29%,1.28%,5.89%,0.58%,12.7%,0.42%,1.58%,3.99%,4.06%,1.59%,5.12%,0.36%,1.74%,4.32%
NS(=O)(=O)c1ccc(Nc2ncc(-c3ccccc3)o2)cc1,12.4%,7.81%,34.8%,1.5%,10.2%,14.4%,65.1%,25.7%,50.5%,12%,46.6%,1.2%,1.36%,10.6%,19.8%,3.66%,7.66%,3.57%,10%,0.77%
CC(C)(CO)CNC(=O)c1ccc2c(c1)/C(=N/Nc1ccc(S(N)(=O)=O)cc1)C(=O)N2,21.6%,18.7%,62.5%,23.2%,77.3%,-0.15%,6.93%,15.7%,65.4%,38.7%,72.3%,-0.08%,-0.01%,-4.01%,18.8%,9.94%,49.1%,33.5%,72.5%,13.8%
CCn1c(-c2nonc2N)nc2ccccc21,4.12%,6.47%,8.29%,2.53%,2.64%,2.43%,3.19%,1.19%,1.67%,2.55%,5.69%,0.05%,1.69%,4.43%,7.84%,1.65%,3.15%,2.56%,0.52%,4.13%
COc1cccc(-c2c[nH]c3c(N/N=C/c4ccncc4)ncnc23)c1,48.8%,64%,82.8%,72.2%,94.4%,21.8%,82.2%,59.7%,93%,55%,81.1%,1.61%,3.28%,2.76%,9.78%,10.7%,37.9%,7.65%,30.7%,10.2%
c1ccc(COc2ccc(Nc3ncnc4ccc(-c5ccco5)cc34)cc2)cc1,1.01%,3.81%,6.96%,2.63%,3.21%,2.49%,3.6%,2.39%,2.43%,-0.23%,0.57%,-0.18%,0.89%,-2.12%,1.9%,1.71%,2.96%,1.93%,2.59%,1.88%
CNC(=O)c1cccc(C#Cc2cncnc2Nc2ccc(OCc3cccc(F)c3)c(Cl)c2)c1,-1.15%,5.17%,17.4%,-0.74%,2.9%,1.03%,2.59%,0.66%,4.6%,4.41%,14.1%,-0.32%,-0.09%,-0.72%,5.17%,1.18%,11.6%,2.44%,12.6%,0.02%
Cc1ccc2c(-c3ccnc(Nc4ccccc4)n3)c(-c3ccc(F)cc3)nn2n1,4.61%,14.8%,47.9%,8.2%,46.6%,4.09%,4.32%,11.6%,59.1%,22.5%,68.1%,3.09%,14.2%,15.2%,47.5%,14.8%,46.6%,1.27%,0.44%,14.7%
N#Cc1c(NC(=O)CN2CCOCC2)sc2c1CCCC2,5.38%,6.84%,10.4%,3.81%,4.78%,6.89%,9.82%,4.95%,3.92%,2.42%,8.2%,2.9%,1.5%,9.37%,14.3%,4.27%,7.18%,1.54%,8.77%,5.41%
